Assay results from PubChem BioAssay AID743366 (National Center for Advancing Translational Sciences (NCATS), 2014).

Assay: qHTS profiling of inhibitors of Plasmodium falciparum (HB3) proliferation (acoustic dispense)
Details: P. falciparum HB3 in erythrocytes, SYBR Green, 72 h; at 49.8 µM (top of the series) unless noted

Row | SMILES | activity (normalised, proliferation)
1 | OB1OCc2cc(F)ccc21 | 0.13%
2 | CC[C@@]1([C@@H]2O[C@@H]([C@H]3O[C@@](O)(CO)[C@H](C)C[C@H]3C)C[C@H]2C)CC[C@H]([C@]2(C)CC[C@]3(C[C@H](O)[C@@H](C)[C@@H]([C@@H](C)[C@@H](OC)[C@H](C)C(=O)O)O3)O2)O1 | 1.41% [at 23.2 µM]
3 | COC(=O)c1ccc2c(C(=Nc3ccc(N(C)C(=O)CN4CCN(C)CC4)cc3)c3ccccc3)c(O)[nH]c2c1 | 35.3%
4 | CC[C@@]1(O)C[C@H](O[C@H]2C[C@H](N(C)C)[C@H](O[C@H]3C[C@H](O)[C@H](O[C@H]4CCC(=O)[C@H](C)O4)[C@H](C)O3)[C@H](C)O2)c2c(cc3c(c2O)C(=O)c2c(O)cccc2C3=O)[C@@H]1C(=O)OC | -2.68%
5 | C=C[C@@H]1CN2CC[C@@H]1C[C@H]2[C@H](O)c1ccnc2ccc(OC)cc12 | 0.317%
6 | Cc1nc2c(C#N)cccc2n1-c1ccc(C(=O)NC2CC2)s1 | 1.48%
7 | CO[C@@H]1C(N(C)C(=O)c2ccccc2)C[C@H]2O[C@]1(C)n1c3ccccc3c3c4c(c5c6ccccc6n2c5c31)C(=O)NC4=O (some centres undefined) | 17.3%
8 | CCS(=O)(=O)Nc1ccc2[nH]c(O)c(C(=Nc3ccc(CN4CCCCC4)cc3)c3ccccc3)c2c1 | -1.43%
9 | CN(C(=O)OC(C)(C)C)[C@@H](Cc1ccc(O[S+](=O)([O-])c2cccc3cnccc23)cc1)C(=O)N1CCN(C(=O)OCc2ccccc2)CC1 | 2.29%
10 | C1CCC(C(CC2CCCCN2)C2CCCCC2)CC1 (centres undefined) | -0.0393%
11 | Cn1c2ccccc2c2c3c(c4c5ccccc5n(CCC#N)c4c21)CNC3=O | 106%
12 | Cn1c(=O)c(-c2c(Cl)cccc2Cl)cc2cnc(Nc3cccc(C(=O)O)c3)nc21 | 16.3%
13 | CN([C@@H](Cc1ccc(OS(=O)(=O)c2cccc3cnccc23)cc1)C(=O)N1CCN(c2ccccc2)CC1)S(=O)(=O)c1cccc2cnccc12 | 0.0465%
14 | CCn1nnc2c(N3CCOCC3)nc(-c3ccc(NC(=O)Nc4ccc(C(=O)N5CCN(C)CC5)cc4)cc3)nc21 | 4.68%
15 | COc1cc(C)c2c(Oc3cccc(C(F)(F)F)c3)c(OC)cc(NCCCC(C)N)c2n1 (centres undefined) | -2.19%
16 | C[C@H]1[C@@H](OC(=O)CCC(=O)O)O[C@@H]2O[C@@]3(C)CC[C@@H]4[C@H](C)CC[C@@H]1[C@@]24OO3 | -0.479%
17 | CN(C)c1ccc2nc3ccc(=[N+](C)C)cc-3sc2c1 | 19.1%

Row | SMILES | activity (normalised, proliferation)
18 | Cn1c(=O)n(-c2ccc(C(C)(C)C#N)cc2)c2c3cc(-c4cnc5ccccc5c4)ccc3ncc21 | 1.54%
19 | O=C1c2c(O)ccc(O)c2C(=O)c2c(NCCNCCO)ccc(NCCNCCO)c21 | -5.84%
20 | CC[C@H]1OC(=O)[C@H](C)[C@@H](O[C@H]2C[C@@](C)(OC)[C@@H](O)[C@H](C)O2)[C@H](C)[C@@H](O[C@@H]2O[C@H](C)C[C@H](N(C)C)[C@@H]2O)[C@](C)(O)C[C@@H](C)CN(C)[C@H](C)[C@@H](O)[C@]1(C)O | -0.367%
21 | C[C@@H](Oc1ccc2[nH]nc(C=Cc3cnn(CCO)c3)c2c1)c1c(Cl)cncc1Cl | 1.95%
22 | COc1ccc2cc3[n+](cc2c1OC)CCc1cc2c(cc1-3)OCO2 | -1.06%
23 | CC(=NNC(=S)N1CCC1)c1ccccn1 | -0.583%
24 | CCCCN(CCCC)CC(O)c1cc(Cl)cc2c1-c1ccc(Cl)cc1C2=Cc1ccc(Cl)cc1 (centres undefined) | -1.5%
25 | Cc1ccc([N+](=O)[O-])cc1S(=O)(=O)N(C)N=Cc1cnc2ccc(Br)cn12 | 13.3%
26 | C=CCNc1c(O)cc2c(O)c1C[C@@H](C)C[C@H](OC)[C@@H](O)[C@@H](C)C=C(C)[C@H](OC(N)=O)[C@@H](OC)C=CC=C(C)C(=O)N2 | -1.74%
27 | CC(C)Oc1cc(Nc2nc(N[C@@H](C)c3ccc(F)cn3)ncc2Cl)[nH]n1 | 2.89%
28 | CCN(CC)Cc1cc(Nc2ccnc3cc(Cl)ccc23)ccc1O | -0.453% [at 23.2 µM]
29 | O=C1c2ccccc2-[n+]2ccc3c([nH]c4ccccc43)c21 | 4.27%
30 | COc1ccc(-c2cc3c(C)nc(N)nc3n(C3CCC(OCCO)CC3)c2=O)cn1 (centres undefined) | -1.37%
31 | Cc1cnc(Nc2ccc(CN3CCOCC3)cc2)nc1Nc1cccc(S(=O)(=O)NC(C)(C)C)c1 | 0.609%
32 | COC(=O)[C@]12CCC(C)(C)C[C@@H]1[C@@H]1C(=O)C=C3[C@@]4(C)C=C(C#N)C(=O)C(C)(C)[C@@H]4CC[C@@]3(C)[C@]1(C)CC2 | 41.4%
33 | NC(=NCCCCCCN=C(N)N=C(N)Nc1ccc(Cl)cc1)N=C(N)Nc1ccc(Cl)cc1 | 8.37%
34 | C=C[C@@H]1CN2CCC1C[C@@H]2C(O)c1ccnc2ccc(OC)cc12 (some centres undefined) | 1.73%
